Compounds without any hit were thinned out: in the full panel of roughly 83,000, 20% have a hit.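 Values shown are percent growth following 48 h exposure of cells in 96-well plates to a single concentration of compound; below 10 was considered active.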 The source made the active and inactive calls.

The subject of the assay is NCI-H23 lung. The assay can be described thus: NCI-60 one-dose screen, 48 h (100 = growth as untreated, 0 = no growth, -100 = all killed). The conditions noted are these: 10 µM unless noted.
As to `O=C(Nc1cccc2ccccc12)c1cc2ccccc2cc1O`, the growth is 8.03% (active).
For `COc1cc2c(O)n(CCCN3CCOCC3)c3c4cnc5cccc(c(=O)c3c2cc1OC)c54` the value was 33.3% (inactive).
In the case of `C#CCNC(=O)CC[C@@H](C)[C@H]1CC[C@H]2[C@@H]3CC[C@@H]4CC(=O)CC[C@]4(C)[C@H]3CC[C@]12C` it was -27.5% [100 µM] (active).
In the case of `COc1ccc(NC(=O)Nc2ccc(-c3cccnc3)cc2N2CCC(CO)CC2)cc1` it was 27.1% (inactive).
As for `CC1(C(=O)O)CCC(N)(C(=O)O)C1(C)C` (configuration not stated), the growth was 113% (inactive).
In the case of `COc1ncc(-c2ccc3nccc(C#CCCCCC(=O)NO)c3c2)cc1NS(=O)(=O)c1ccc(F)cc1F`, the growth is 29.6% (inactive).
With `O=C(O)CC1CCCCC1c1ccccc1` (configuration not stated), the growth was 111% (inactive).
As to `CC(C)=CC/C=C(/C)[C@H]1CC[C@]2(C)[C@@H]1CC[C@@H]1[C@@]3(C)CCC(=O)NC(C)(C)[C@@H]3CC[C@]12C`, the growth was 13.6% [100 µM] (inactive).
Take `Cc1nc(Cl)c2c(n1)N(C)c1ccc(Cl)cc1C(C)C2` (configuration not stated): the growth was 92.5% (inactive).
For `Cc1ccc(N)c(O)c1`, the growth is 86.2% (inactive).
With `Nc1ccc(Cl)c([N+](=O)[O-])c1`, the growth was 111% (inactive).
In the case of `O=[N+]([O-])c1cccc(N=NNc2cccc([N+](=O)[O-])c2)c1`, the growth is 95.2% (inactive).
In the case of `C=C(C)[C@@H]1CC[C@]2(C)[C@H](CC[C@@H]3[C@@H]([C@@](C)(O)CCC=C(C)C)CC[C@]32C)[C@@]1(C)CCC(=O)N1CCN(C)CC1` it was -72% [100 µM] (active); in that of `Cn1cc(-c2noc(C(=O)c3cn(C)c4ncc(Br)cc34)n2)c2ccccc21`, 97.7% (inactive).
For `COc1cc(NCc2ccccc2O)c2ncccc2c1` the value was 97.7% (inactive); for `Cc1ccc(C2=C/C(=C/c3ccc(Br)cc3)C(=O)N2CCc2ccc(S(N)(=O)=O)cc2)cc1`, 100% (inactive).
In the case of `Nc1nc(Nc2ccccc2)c2ncn(Cc3ccc4c(c3)OCO4)c2n1` it was 62.8% (inactive).
As for `O=C(CCCSc1nc(-c2ccccc2)cc(-c2ccccc2)n1)NO`, the growth is -2.58% (active).
On to `FC(F)(F)c1ccc2c(c1)Sc1ccccc1N2`, for which the growth was 96.4% (inactive).
For `O=C1NC(=O)C(Cc2ccccc2)(Cc2ccccc2)N1` the value was 101% (inactive); for `C=C(C)[C@@H]1CC[C@]2(C(=O)N3CCN(C)CC3)CC[C@]3(C)[C@H](CC[C@@H]4[C@@]5(C)C/C(=C/c6ccncc6)[C@H](O)C(C)(C)[C@@H]5CC[C@]43C)[C@@H]12`, 4.32% [100 µM] (active); for `C[C@@H](NC(=O)[C@@H](CC(=O)N1CCC(N2CCCCC2)CC1)N1C(=O)[C@@H](N2C(=O)OC[C@@H]2c2ccccc2)[C@H]1/C=C/c1cccc(Cl)c1)c1ccccc1`, 87.8% (inactive).
For `N#C/C(=C(/O)CCCO)c1nc2ccccc2c(=O)[nH]1` the value was 91.2% (inactive).
For `Cn1cc(-c2nnc(-c3cn(C)c4ncc(Br)cc34)s2)c2cc(Br)ccc21` the value was 99.5% (inactive).
`CC1(C)CC[C@]2(C(=O)OC(=O)[C@]34CCC(C)(C)C[C@@H]3C3=CC[C@@H]5[C@@]6(C)CCC(=O)C(C)(C)[C@@H]6CC[C@@]5(C)[C@]3(C)CC4)CC[C@]3(C)C(=CC[C@@H]4[C@@]5(C)CCC(=O)C(C)(C)[C@@H]5CC[C@]43C)[C@H]2C1`: the growth is 58.9% [100 µM] (inactive).
In the case of `Cn1cc(-c2noc(-c3cn(C)c4ncc(Br)cc34)n2)c2cc(Cl)ccc21` it was 75.1% (inactive).
For `CCc1cccc(Cl)c1` the value was 111% (inactive); for `c1cc2ccc3cc2cc1CNCCN1CCNCc2ccc4ccc(cc4c2)CNCCN(CCNC3)CCNCc2ccc3ccc(cc3c2)CNCC1`, -7% (active); for `COc1ccc(-c2cc(-c3ccccc3)nc(NCCNc3ccnc4cc(Cl)ccc34)n2)cc1`, -77.2% (active).
`O=C(N/N=C\c1cc(Cl)ccc1O)N/N=C/c1cc(Cl)ccc1O`: the growth was 45.7% (inactive).
For `O=C1Nc2ccccc2/C1=C/C(=O)c1ccc(N2CCCCC2)cc1` the value was 75.7% (inactive).
Turning to `O=c1c2c3c(sc2n2cnnc2n1Cc1ccccc1)CCCC3`, the growth is 100% (inactive).
In the case of `Cn1c(=O)c(C#N)c(-c2ccco2)n2c(S(=O)(=O)Cc3ccccc3)nnc12` it was 94.3% (inactive); in that of `CCCCCn1sc(=O)n(Cc2ccc(CNC(=O)OCc3ccc4cccc(O)c4n3)cc2)c1=O`, 25.1% (inactive); in that of `O=C(N/N=C/c1ccc([N+](=O)[O-])cc1)c1ccc(Br)o1`, 95.5% (inactive).
Take `C=C(C)[C@@H]1CC[C@]2(COCCC#N)CC[C@]3(C)[C@H](CC[C@@H]4[C@@](C)(CCCNCCC#N)[C@H](C(=C)C)CC[C@]43C)[C@@H]12`: the growth is 29% [100 µM] (inactive).
Take `C=C(C)[C@@H]1CC[C@]2(C(=O)OC)CC[C@]3(C)[C@H](CC[C@@H]4[C@@]5(C)CC/C(=N\OCCC(=NCCC#N)NOCCC#N)C(C)(C)[C@@H]5CC[C@]43C)[C@@H]12`: the growth was 21.8% [100 µM] (inactive).

These data come from PubChem BioAssay (NCI).
